An excerpt weighted towards active compounds, which were near 4.2% of everything screened.
ssDAF12 agonist = activates DAF-12 receptor from parasite S. stercoralis; HEK293 ssDAF-12/GRIP1 lit1-tk-luc reporter, luminescence; % of 3 µM dafachronic acid response; activation, % at 6.8 µM; 370,000 compounds, 1% hits; AID 652126;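 active = activation above the mean over all tested compounds plus 3 SD, cut at about 0.9% in these data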
hgDAF12 agonist = hgDAF-12 agonism, primary luciferase screen; HEK293 GAL4-hgDAF12 UAS-luciferase reporter, agonist luminescence; normalized to butyrate control; activation, % at 6.8 µM; 370,000 compounds, 1.8% hits; AID 687014;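 active = activation above a cutoff set at the mean of all screened compounds plus 3 SD, cut at about 10% in these data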
Wnt act = activates Wnt/beta-catenin signaling in a reporter cell assay; 300,000 compounds, 1.2% hits; AID 743398; activator, plate reader; activation, % at 9.35 µM; in the data active = activation above about 30%, passing the limit was not always enough; inconclusive = no clear call, values can overlap the other calls
hcDAF-12 act = activates DAF-12 receptor from parasite H. contortus; HEK293 hcDAF-12 lit1-tk-luc reporter, luminescence; 0% DMSO, 100% Δ7-dafachronic acid; activation, % at 6.8 µM; AID 652067; 370,000 compounds, 1.4% hits;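 active = activation above the mean of all tested compounds plus 3 SD, cut at about 5.5% in these data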
esBAF inh = blocks esBAF chromatin remodeling in mouse ES cells; Bmi1-luciferase knock-in reporter, 24 h; 100% = twice the neutral-well signal; reporter increase, % at 12.5 µM; 350,000 compounds, 2% hits; AID 602393; in the data active = activation above about 40%; inconclusive = no clear call, values can overlap the other calls;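 also: a rise in the Bmi1 reporter signal indicates esBAF inhibition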
DAX1 StAR inh = DAX1 (NR0B1) inhibition, primary screen | inhibition, % at 6.8 µM | 370,000 compounds, 1.1% hits | HEK293T StAR-luciferase reporter, SF-1/DAX-1 repression relief;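 active = inhibition above the mean over all tested compounds plus 3 SD, cut at about 3.6% in these data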;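 also: higher inhibition means more luminescence from relief of DAX-1 repression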
Large screens that a line does not name were inactive.

CC(=O)N(C)C[C@@H]1Oc2cc(C3=CCCC3)ccc2S(=O)(=O)N([C@H](C)CO)C[C@H]1C	none (no result: ssDAF12 agonist, hgDAF12 agonist, Wnt act, hcDAF-12 act, DAX1 StAR inh)
CC(C)NC(=O)c1ccc(-c2ccccc2C(F)(F)F)o1	esBAF inh 47 (no result: Wnt act)
Cc1cccc(NC(=O)CN(C)S(=O)(=O)c2ccc3c(c2)n(C)c(=O)c(=O)n3C)c1C	hcDAF-12 act 6.1
N#Cc1ccccc1NC(=O)COC(=O)c1cccs1	none (no result: esBAF inh)
O=C(NNC(=O)c1ccncc1)Nc1ccc(N=Nc2ccccc2)cc1	hgDAF12 agonist 10 (no result: esBAF inh)
OC(c1ccc(F)c(F)c1)c1nc(-c2cccs2)cs1 (stereo not given)	none
CCCCn1c(-c2ccoc2C)n[nH]c1=S	Wnt act 43.2
COc1cccc(-c2nnc(-c3ccc(C(F)(F)F)cc3)o2)c1OC	esBAF inh 53 (no result: Wnt act)
Cc1nc2ccc(NC(=O)Cc3c(F)cccc3Cl)cc2s1	hgDAF12 agonist 11, Wnt act 39 (no result: esBAF inh)
O=C(NC(=S)NCc1ccccc1)c1ccccc1F	none (no result: Wnt act)
CCOc1ccccc1-c1n[nH]c(=S)o1	ssDAF12 agonist 1.0, hcDAF-12 act 6.4 (no result: Wnt act)
C/C=C/c1ccc2c(c1)O[C@@H](CN(C)C(=O)CN(C)C)[C@H](C)CN([C@@H](C)CO)S2(=O)=O	none (no result: ssDAF12 agonist, hgDAF12 agonist, Wnt act, hcDAF-12 act, DAX1 StAR inh)
C[C@@H]1CN([C@@H](C)CO)S(=O)(=O)c2ccc(C#Cc3cccnc3)cc2O[C@H]1CN(C)C(=O)CN(C)C	none (no result: ssDAF12 agonist, hgDAF12 agonist, Wnt act, hcDAF-12 act, DAX1 StAR inh)
O=C(/C=C/c1ccccc1)Nc1cccnc1	Wnt act 39
CC(C)NC(=S)NC(=O)c1ccc(Cl)cc1Cl	hcDAF-12 act 5.7 (no result: Wnt act, esBAF inh)
CCCNC(=O)N1C[C@H](O)COC[C@H]2O[C@H](CC(=O)N3CCOCC3)CC[C@@H]21	none (no result: ssDAF12 agonist, hgDAF12 agonist, Wnt act, hcDAF-12 act, DAX1 StAR inh)
Oc1ccc(C2C(c3ccccc3)=NN=C(c3ccc(Cl)cc3)N2O)c(O)c1 (stereo not given)	esBAF inh 46
CCc1ccc(CNC(=O)C(=O)NCC2CCCO2)cc1 (stereo not given)	none
CCn1ncc(C(=O)Nc2cc(C)on2)c1C	hgDAF12 agonist 11.8 (no result: Wnt act)
Cc1cc(C(=O)Nc2cc(C(C)(C)C)on2)c(C)o1	Wnt act 42.2, esBAF inh 63.4
O=C(COC(=O)c1ccccc1Cl)NCc1cccs1	none
Cc1cc(C)n(CC(O)COc2ccc(Cl)cc2Cl)n1 (stereo not given)	esBAF inh 52.3
Cc1ccc(NC(=O)c2cc(=O)c3ccccc3o2)cc1	Wnt act inconclusive, esBAF inh 56
C[C@@H]1CN([C@@H](C)CO)C(=O)c2cc(/C=C/c3ccccc3)cnc2O[C@@H]1CN(C)Cc1ccc2c(c1)OCO2	none (no result: ssDAF12 agonist, hgDAF12 agonist, Wnt act, hcDAF-12 act, DAX1 StAR inh)
C[C@H]1CN([C@@H](C)CO)C(=O)c2cc(C#Cc3ccncc3)cnc2O[C@@H]1CN(C)C(=O)c1ccccc1F	none (no result: ssDAF12 agonist, hgDAF12 agonist, Wnt act, hcDAF-12 act, DAX1 StAR inh)
O=C1NC(=S)N/C1=C/c1cccnc1	hgDAF12 agonist 12 (no result: esBAF inh)
COc1ccc(-c2csc(C(NC(C)=O)c3cccc(F)c3)n2)cn1 (stereo not given)	none
O=C(C[C@@H]1C[C@@H]2c3cc(NC(=O)Nc4ccccc4)ccc3O[C@@H]2[C@@H](CO)O1)NCc1cccnc1	none (no result: ssDAF12 agonist, hgDAF12 agonist, Wnt act, hcDAF-12 act, DAX1 StAR inh)
O=C(NC(=S)Nc1ccc(N2CCCCC2)cc1)c1ccco1	hgDAF12 agonist 13
COc1ccc(-c2csc(C(O)c3ccccc3)n2)cn1 (stereo not given)	esBAF inh 61 (no result: ssDAF12 agonist, hgDAF12 agonist, Wnt act, hcDAF-12 act, DAX1 StAR inh)
O=C(CSc1nnc(SCc2cccc3ccccc23)s1)N/N=C/c1c[nH]c2ccccc12	ssDAF12 agonist 1.4 (no result: Wnt act, esBAF inh)
CC(=O)Nc1ccc(/C=C/c2nc3ccccc3o2)cc1	hgDAF12 agonist 13, Wnt act 52
CCOc1ccc(NC(=O)CCNS(=O)(=O)c2ccc3c(c2)oc(=O)n3C)cc1	hcDAF-12 act 5.9
CC(C)C(=O)Nc1ccc(NC(=O)c2ccc3c(c2)OCO3)cc1	none
OC(c1ccc(F)c(F)c1)c1nc(-c2cnc3ccccc3c2)cs1 (stereo not given)	esBAF inh 51
Cc1cccc(NC(=O)c2c(C)nc3ccccn23)c1	none
CCN1C(=O)/C(=C2\SC(N3CCOCC3)=NC2=O)c2ccccc21	none
COc1cccc(OCc2cc(/C=N/Nc3ccc(C(=O)O)cc3)ccc2OC)c1	esBAF inh 59
O=C(/C=C/c1cccs1)Nc1ccncc1	none (no result: esBAF inh)
Cc1ccc(/C(N)=N/OC(=O)N2CCOCC2)cc1	none (no result: Wnt act)
COc1ccc(/C=C/C(=O)c2ccc(Cl)cc2)c(OC)c1	hgDAF12 agonist 16 (no result: Wnt act)
COc1ccccc1N1C(=O)S/C(=C\c2cccs2)C1=O	ssDAF12 agonist 1.0
CSc1nc(-c2ccc(Cl)cc2)c(C#N)c(=O)n1C	none
O=C(/C=C/c1ccc(S(=O)(=O)N2CCOCC2)cc1)NC(=S)NCCCn1ccnc1	Wnt act 32
Cc1[nH]c2ccccc2c1CC(=O)Nc1ccc(Nc2ccncc2)cc1	ssDAF12 agonist 2.1 (no result: esBAF inh)
CCCC(=O)N1CCN(c2nc3ccc(CC)cc3s2)CC1	none
COc1ccc(C(=O)c2ccc(OC)cc2O)c(O)c1	esBAF inh 50
C[C@@H]1CCCCO[C@H](CN(C)S(=O)(=O)c2ccc(F)cc2)[C@@H](C)CN([C@@H](C)CO)C(=O)c2cc(NC(=O)Nc3cccc4ccccc34)ccc2O1	none (no result: ssDAF12 agonist, hgDAF12 agonist, Wnt act, hcDAF-12 act, DAX1 StAR inh)
Cc1csc(NC(=O)c2cc(C)oc2C)n1	ssDAF12 agonist 0.9, esBAF inh 62.8 (no result: Wnt act)
C[C@@H]1CN([C@@H](C)CO)C(=O)c2cc(-c3ccc(C#N)cc3)cnc2O[C@H]1CN(C)CC1CCCC1	none (no result: ssDAF12 agonist, hgDAF12 agonist, Wnt act, hcDAF-12 act, DAX1 StAR inh)
CC1=NN(C(N)=S)C(=O)C1N=Nc1ccc(Cl)cc1Cl (stereo not given)	esBAF inh 79
Cc1noc(C)c1NC(=O)Nc1ccc2c(c1)C(=O)N([C@@H](C)CO)C[C@@H](C)[C@H](CN(C)C(=O)Nc1ccccc1)O2	none (no result: ssDAF12 agonist, hgDAF12 agonist, Wnt act, hcDAF-12 act, DAX1 StAR inh)
COc1ccc(NC(=O)COc2ccccc2)c(OC)c1	esBAF inh 50.7
ClCCn1cnc2c(SCc3ccccc3Cl)ncnc21	none
CCc1ccccc1OCC(=O)Nc1ccc(S(N)(=O)=O)cc1	none
COc1ccc(-c2cc3cc(OC)c(OC)cc3cn2)cc1	Wnt act inconclusive, esBAF inh 68
CCC(=O)Nc1ccc2c(c1)C(=O)N(C)C[C@@H](OC)[C@@H](C)CN(CC1CCOCC1)[C@H](C)CO2	none (no result: ssDAF12 agonist, hgDAF12 agonist, Wnt act, hcDAF-12 act, DAX1 StAR inh)
CCCC(=O)Nc1ccc2oc(-c3ccncc3)nc2c1	none
COc1ccccc1CNC(=O)C[C@H]1CC[C@@H](NC(C)=O)[C@H](CO)O1	none (no result: ssDAF12 agonist, hgDAF12 agonist, Wnt act, hcDAF-12 act, DAX1 StAR inh)
C/C(=N\NC(=O)c1sccc1C)c1cccnc1	esBAF inh inconclusive, DAX1 StAR inh 4.2
CCCNC(=O)N(C)C[C@H]1Oc2cc(C#CC(C)(C)O)ccc2S(=O)(=O)N([C@H](C)CO)C[C@H]1C	none (no result: ssDAF12 agonist, hgDAF12 agonist, Wnt act, hcDAF-12 act, DAX1 StAR inh)
Cc1occc1C(=O)N/N=C/c1ccc(OCc2ccccc2)cc1	Wnt act 38, esBAF inh 54
O=C(NC1=NCCS1)c1cc(-c2ccc(-c3ccccc3)cc2)nc2ccccc12	ssDAF12 agonist 0.9, Wnt act inconclusive (no result: esBAF inh)
COCC(=O)Nc1ccc2c(c1)OC[C@@H](C)N(Cc1cc(F)ccc1F)C[C@H](C)[C@@H](OC)CN(C)C2=O	none (no result: ssDAF12 agonist, hgDAF12 agonist, Wnt act, hcDAF-12 act, DAX1 StAR inh)
